aSyn 5UTR inh: MLPCN primary screen, SNCA 5' untranslated region; AID 1813, 2009; alpha-synuclein 5'UTR reporter, inhibitor activity; inhibition, % (tested at 7.5 µM); 300,000 tested, 0.82% active; in the data active means inhibition above about 60%;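 further: H4 neuroglioblastoma cells stably carrying SNCA 5'UTR luciferase fusion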
C8 TRAIL sens: viability loss with TRAIL in NB7+C8 cells, primary screen, TRAIL sensitizer project, cell-based, ATPlite luminescence | inhibition (viability loss, TRAIL sensitization), % at 10 µM | 360,000 tested, 1% active;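 active means compounds causing at least 50% loss of cell viability in the single-dose screen, relative to plate controls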
HSP90 inh: HSP90 inhibitors, primary screen, cell lysate, luminescence. Heat shock protein HSP 90 (rabbit reticulocyte lysate; luciferase refolding). Rabbit reticulocyte lysate, luciferase refolding luminescence, 3 h. inhibition, % at 5.6 µM. 290,000 tested, 0.91% active. AID 1789, 2009;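 active means inhibition above the screen-wide mean plus 3 SD, computed separately per campaign, cut at about 16% in these data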;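 further: inhibitors lower the luminescence because luciferase stays unfolded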
TWEAK-Fn14 inh: inhibitors of TWEAK-Fn14 signaling, primary screen, luciferase reporter cells, uHTS; inhibition, % at 10 µM; 360,000 tested, 2% active; TWEAK-stimulated Fn14 reporter cells, luciferase luminescence, 8 h; in the data active means inhibition above about 50%
TROY NFkB inh: inhibitors of TROY-driven NF-kB signaling, primary screen, Q293 LMP1-TROYcd cells, NF-kB luciferase, uHTS; Q293 LMP1-TROYcd NF-kB luciferase reporter, 4 h; inhibition, % at 10 µM; 360,000 tested, 0.98% active; AID 1347056, 2019;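 active means compounds whose plate-normalised and pattern-corrected inhibition of the luciferase reporter signal at the single screening dose is 50% or more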
HIF-2a block: HIF-2a reporter inhibitors, primary screen, luminescence, 786-0 RCC cells | 360,000 tested, 0.72% active | inhibition, % at 18.8 µM | 786-0 RCC cells HIF-2a reporter, luciferase luminescence, overnight;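 active means inhibition of the luminescence signal of 40% or more relative to plate controls, in a single-dose primary screen at 18.75 µM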
Hits are given with their value; n = inactive; x = no result shown. Shown are actives, neighbours in structure and some others; about 3.9% of the full set was active somewhere.

SMILES | aSyn 5UTR inh | C8 TRAIL sens | HSP90 inh | TWEAK-Fn14 inh | TROY NFkB inh | HIF-2a block
O=C(NCC(=O)N1CCCC(C(F)(F)F)C1)c1ccco1 (stereo not drawn) | x | n | x | n | n | n
CCN1CCN(c2ccc(S(=O)(=O)N3CCOCC3)cc2NC(=O)/C=C/c2ccc([N+](=O)[O-])cc2)CC1 | n | 53.5 | x | n | n | n
c1ccc(-n2ncc3c(N4CCC5(CC4)OCCO5)ncnc32)cc1 | n | n | n | n | n | n
O=C(C1CCC(Cn2c(=S)[nH]c3ccccc3c2=O)CC1)N1CCN(c2ccccn2)CC1 (stereo not drawn) | n | n | n | 55.6 | n | n
COc1ccc(-c2ccc3sc4ccccc4c(=O)c3c2)cn1 | n | 66 | x | n | n | n
CCC(C)Nc1nc(-c2cccc(OC)c2O)nc2ccccc12 (stereo not drawn) | n | n | n | 64 | 60 | n
Cc1ccc(/C=N/Nc2cc(C)nc(NCc3ccccc3)n2)cc1 | n | n | n | n | n | n
O=C(c1cccs1)N1CCCC1 | n | n | n | n | n | n
COc1ccc(C(=O)OCC(=O)c2c(N)n(C)c(=O)n(C)c2=O)c(OC)c1OC | x | n | x | n | n | n
CCc1nnc(NC(=O)c2cccc(OC)c2)s1 | n | n | n | n | n | n
Cc1ccc(NC(=O)c2ccc(OCC3CCCO3)cc2)c(C)c1 (stereo not drawn) | n | n | n | n | n | n
C=CCN1C(=O)/C(=C/c2ccsc2)SC1=S | n | n | n | n | n | n
CC(=O)Nc1cccc(C(=O)NN2C(=O)NC3(CCC(C)CC3)C2=O)c1 (stereo not drawn) | x | n | x | n | n | n
O=C(N/N=C/c1coc2ccc(Cl)cc2c1=O)c1ccc(O)cc1 | n | n | n | 70 | n | n
O=C(NCc1ccco1)c1ccc(Cn2c(=O)c3sccc3n(Cc3cccc(F)c3)c2=O)cc1 | n | n | n | n | n | n
CN1CCN(C(=O)c2cc([N+](=O)[O-])cc([N+](=O)[O-])c2)CC1 | n | n | n | 79.6 | n | n
COCCn1c(SCC(=O)N2CCC(C)CC2)nc2ccccc2c1=O | n | n | n | n | n | n
CCN(C(=O)COC(=O)c1cc(Cl)ccc1OC)c1c(N)n(Cc2ccccc2)c(=O)[nH]c1=O | x | n | x | n | n | n
CC(C)N(Cc1ccccc1)C(=O)COC(=O)c1cnc(Cl)c(Cl)c1 | x | 75 | x | n | n | n
COc1cc(CN2CCC(Cc3ccccc3)CC2)c([N+](=O)[O-])cc1OC | n | n | n | 79.9 | n | n
COc1ccccc1NC(=O)Cn1nnc(C(=O)NCc2cccs2)c1N | 85.5 | n | n | n | n | n
CCC1(C)Cc2ccccc2-c2nc(SCC(N)=O)[nH]c(=O)c21 (stereo not drawn) | n | n | n | n | 53.2 | n
Cc1c(C(=O)NCCCN2CCCC2=O)oc2ccc(S(=O)(=O)N3CCOCC3)cc12 | x | n | n | n | n | n
Cc1nc(C)c(-c2csc(Nc3ncccc3C)n2)s1 | n | n | n | n | n | n
O=C(Oc1cccc(Nc2ncnc3ccccc23)c1)c1ccccc1Cl | n | n | n | 82 | 59 | n
SMILES | aSyn 5UTR inh | C8 TRAIL sens | HSP90 inh | TWEAK-Fn14 inh | TROY NFkB inh | HIF-2a block
O=C(N/N=C/c1ccc2ncccc2c1)c1ccco1 | n | 80 | 31 | 70 | 51 | n
Cn1c(C(=O)Nc2ccc3c(c2)OCCO3)cc2sccc21 | n | 56.2 | n | n | n | n
CC(=O)c1cccc(N=c2scc(-c3ccc(S(=O)(=O)N4CCOCC4)cc3)n2CCO)c1 | n | n | n | 53.9 | n | n
CC1(C)CC(=O)C(CC(=O)c2ccccc2)=C(NN=C(N)N)C1 | x | n | x | n | n | n
COc1ccc(F)cc1-c1cc(NC=O)c2ncc(-c3cc(OC)c(OC)c(OC)c3)n2c1 | x | n | x | 73.8 | n | n
COc1ccccc1N(CC(=O)Nc1cc(C)on1)S(=O)(=O)c1cccc(C(F)(F)F)c1 | x | n | x | n | n | n
Cc1ccc(S(=O)(=O)N2CCN(C(=O)CSc3nccn3C)CC2)cc1 | n | n | n | n | 60 | n

Assay outcomes: PubChem BioAssay, several laboratories
